For 23 compounds, Inhibition results are on record in ChEMBL document CHEMBL4513141, “CO-ADD screening of NIH (USA) - Clinical Collection” (2021).

Molecules are shown by their SMILES. Results with a measured potency or affinity are listed apart.

Broadly, the Inhibition is the relative decrease from the control value, in per cent.

One test has as its system Klebsiella pneumoniae. To be noted: Concentration 20 uM; ASSAY_TEST Inhibition of Bacterial Growth; detection method Absorption (OD600); MEDIA CAMHB; plate type 384well; NBS; CORNING #3640; time 18 hr.
For the next test, the system named is Candida albicans. To be noted: 20 µM.
A further test deals with Cryptococcus neoformans. To be noted: Concentration 20 uM; ASSAY_TEST Inhibition of Fungal Growth; detection method Resazurin; Absorption (OD600-OD570); plate type 384well; NBS; CORNING #3640. (Alamar Blue is a resazurin reagent that responds to reducing activity.)

As to `CC(COc1ccccc1Cc1ccccc1)N1CCCCC1.O=P(O)(O)O` (centres undefined), the results for the Inhibition in the test on Klebsiella pneumoniae, in the test on Candida albicans and in the test with Cryptococcus neoformans were 14.21%, 3.69% and 0.43%, respectively.
As for `CC1(C)S[C@@H]2[C@H](NC(=O)[C@H](N)c3ccc(O)cc3)C(=O)N2[C@H]1C(=O)O` [AMOXICILLIN], the Inhibition is 10.29% in the test with Klebsiella pneumoniae, 9.25% in the test with Candida albicans and -2.09% with Cryptococcus neoformans.
Consider `CCCCNC(=O)NS(=O)(=O)c1ccc(C)cc1` [TOLBUTAMIDE], for which the Inhibition in the test on Klebsiella pneumoniae was 16.6%; in the test with Candida albicans, 1.06%; with Cryptococcus neoformans, 0.26%.
For `C#C[C@]1(O)CC[C@H]2[C@@H]3[C@H](C)CC4=C(CCC(=O)C4)[C@H]3CC[C@@]21C` [TIBOLONE], the Inhibition was 12.38% in the test with Klebsiella pneumoniae, 6.29% in the test on Candida albicans and -2.16% in the test on Cryptococcus neoformans.
As for `O=c1c(O[C@@H]2O[C@H](CO)[C@H](O)[C@H](O)[C@H]2O)c(-c2ccc(O)c(O)c2)oc2cc(O)cc(O)c12` [HYPEROSIDE], the values for the Inhibition in the test with Klebsiella pneumoniae, with Candida albicans and in the test on Cryptococcus neoformans were 17.1%, 1.21% and -13.27%, respectively.
`Nc1nnc(-c2cccc(Cl)c2Cl)c(N)n1` [LAMOTRIGINE]: the Inhibition in the test on Klebsiella pneumoniae is 6.26%; in the test on Candida albicans, 3.32%; in the test with Cryptococcus neoformans, -2.92%.
On the same counts, the results for `Cl.O.c1cnc(N2CCN(Cc3ccc4c(c3)OCO4)CC2)nc1` are 3.33%, 3.11% and -7.46%.
Turning to `Cl.Clc1ccccc1CN1CCc2sccc2C1` [TICLOPIDINE HYDROCHLORIDE], the values for the Inhibition with Klebsiella pneumoniae, in the test with Candida albicans and in the test with Cryptococcus neoformans were -0.77%, 1.25% and -6.79%, respectively.
Consider `O=C1[C@H](CC[C@H](O)c2ccc(F)cc2)[C@@H](c2ccc(O)cc2)N1c1ccc(F)cc1` [EZETIMIBE], for which the Inhibition was 2.21% in the test on Klebsiella pneumoniae, -1% in the test on Candida albicans and -1.78% in the test on Cryptococcus neoformans.
The corresponding values for `COc1ccc(-c2oc3c(CC=C(C)C)c(O[C@@H]4O[C@H](CO)[C@@H](O)[C@H](O)[C@H]4O)cc(O)c3c(=O)c2O[C@@H]2O[C@@H](C)[C@H](O)[C@@H](O)[C@H]2O)cc1` [ICARIIN] are 1.41%, 4.36% and 0.11%.
The corresponding values for `C[C@]12C=CC(=O)C=C1CC[C@@H]1[C@@H]2[C@@H](O)C[C@@]2(C)[C@H]1CC[C@]2(O)C(=O)CO` [PREDNISOLONE] are 15.03%, 1.1% and -7.92%.
`CN1CCN(C2=Nc3cc(F)ccc3Cc3ccccc32)CC1` [FLUPERLAPINE]: the Inhibition in the test on Klebsiella pneumoniae is 11.17%; in the test with Candida albicans it was 3.99%; in the test with Cryptococcus neoformans, -6.37%.
Take `Cl.NC12CC3CC(CC(C3)C1)C2` [AMANTADINE HYDROCHLORIDE]: the Inhibition was 13.94% in the test with Klebsiella pneumoniae, 3.06% in the test on Candida albicans and -3.67% in the test on Cryptococcus neoformans.
Regarding `CC(C)[C@H]1CC[C@H](C(=O)N[C@H](Cc2ccccc2)C(=O)O)CC1` [NATEGLINIDE], the Inhibition in the test with Klebsiella pneumoniae was 12.08%; in the test on Candida albicans, 4.05%; with Cryptococcus neoformans, -0.58%.
As to `CCCc1nc(C)c2c(O)nc(-c3cc(S(=O)(=O)N4CCN(CC)CC4)ccc3OCC)nn12.O=C(O)CC(O)(CC(=O)O)C(=O)O`, the figures for the Inhibition in the test on Klebsiella pneumoniae, in the test on Candida albicans and with Cryptococcus neoformans were 10.86%, 4.67% and -15.39%, respectively.
Turning to `O=C1C(CC[S+]([O-])c2ccccc2)C(=O)N(c2ccccc2)N1c1ccccc1` (centres undefined) [SULFINPYRAZONE], the figures for the Inhibition in the test with Klebsiella pneumoniae, with Candida albicans and in the test with Cryptococcus neoformans were 13.98%, 4.96% and -8.91%, respectively.
The corresponding values for `Cl.O=C(NCC1CCCCN1)c1cc(OCC(F)(F)F)ccc1OCC(F)(F)F` (centres undefined) are 7.49%, 3.33% and -9.22%.
As for `COc1cc(C(=O)NC2CCCNC2)cc(OC)c1OC` (centres undefined) [TROXIPIDE], the Inhibition in the test on Klebsiella pneumoniae came to 14.93%; in the test on Candida albicans it was 5.32%; with Cryptococcus neoformans, 0.51%.
Regarding `COCCOC(=O)C1=C(C)NC(C)=C(C(=O)OC(C)C)C1c1cccc([N+](=O)[O-])c1` (centres undefined) [NIMODIPINE], the results for the Inhibition with Klebsiella pneumoniae, with Candida albicans and with Cryptococcus neoformans were 1.9%, 5.34% and -7.18%, respectively.
As to `O=c1cnn([C@@H]2O[C@H](CO)[C@@H](O)[C@H]2O)c(=O)[nH]1` [6-AZAURIDINE], the Inhibition was determined as 4.69% with Klebsiella pneumoniae, 7.12% in the test on Candida albicans and 7.24% in the test with Cryptococcus neoformans.
With `C#C[C@]1(O)CC[C@H]2[C@@H]3CCC4=Cc5oncc5C[C@]4(C)[C@H]3CC[C@@]21C` [DANAZOL], the Inhibition came to 2.6% in the test on Klebsiella pneumoniae, 6.36% in the test on Candida albicans and 0.96% with Cryptococcus neoformans.
On to `CC(=O)O[C@]1(C(C)=O)CC[C@H]2[C@@H]3C=C(C)C4=CC(=O)CC[C@]4(C)[C@H]3CC[C@@]21C` [MEGESTROL ACETATE], for which the Inhibition in the test with Klebsiella pneumoniae is 7.28%; in the test on Candida albicans, 5.92%; with Cryptococcus neoformans, -0.12%.
With `C[C@@H]1C[C@H]2[C@@H]3CCC4=CC(=O)C=C[C@]4(C)[C@@]3(F)[C@@H](O)C[C@]2(C)[C@H]1C(=O)CO` [DESOXIMETASONE], the Inhibition with Klebsiella pneumoniae was determined as 9.74%; in the test on Candida albicans it was 2.64%; with Cryptococcus neoformans, 2.06%.
